Source: article PMC12820563, “FoxP3 forms a head-to-head dimer in vivo and stabilizes its multimerization on adjacent microsatellites”
Whole data set: some 16,000 sequences, median “rpm ratio (pull-down/input)” near 0.94, cut for the highest 2% near 1.7. For the sample, the highest values were picked, then their nearest neighbours and some sequences at random.

target: T1, MBP-FoxP1dN (Mus musculus, UniProt P58462 326-579); assay: PD-seq (MBP pull-down with sequencing); 20 mM Tris-HCl pH 7.5, 100 mM NaCl, 1.5 mM MgCl2, 0.4 uM protein, 0.1 uM dsDNA library, 30 min, room temperature, amylose pull-down; high values mean tight binding; conditions: protein: recombinant; tags: His6-MBP; chain copies: 2; dsDNA, one strand shown
T1 sequence: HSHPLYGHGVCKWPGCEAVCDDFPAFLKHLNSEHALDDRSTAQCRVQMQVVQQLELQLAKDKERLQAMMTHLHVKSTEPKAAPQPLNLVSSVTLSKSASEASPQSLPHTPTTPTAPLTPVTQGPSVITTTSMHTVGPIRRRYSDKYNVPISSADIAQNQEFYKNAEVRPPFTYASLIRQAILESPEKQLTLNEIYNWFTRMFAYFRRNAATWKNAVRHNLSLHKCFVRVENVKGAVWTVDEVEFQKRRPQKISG
How it was run: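 Binding is given as reads-per-million enrichment, pull-down over input, with replicates pooled. The bait was an N-terminus-lacking mouse FoxP3 or FoxP1 fragment with a His6-MBP tag, expressed in E. coli and used at 0.4 µM with 0.1 µM Klenow-filled degenerate double-stranded DNA library for 30 min at room temperature in Tris pH 7.5 buffer with NaCl and MgCl2. Amylose resin pull-down with three washes was followed by proteinase K release, PCR barcoding and Illumina sequencing.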

Point of comparison: “GATGATTGTTCTCCCAGCTGATGAATTATTGTTATCGAGTAAACAAATTTTCCTAATCTTTCTGTTCAAGCGCCATCTAC”, binding signal 2.83 RPM ratio (pull-down/input). Against it:
- GATGATTGTTCTCCCAGCTGATGAATTATTATTATCGAGTAAACAAATTTTCCTAATCTTTCTGTTCAAGCGCCATCTAC — lower, 2.52 RPM ratio (pull-down/input)
- GATGATTGTTCTCCCAGCTGATGAATTATTATCATCGAGTAAACAAATTTTCCTAATCTTTCTGTTCAAGCGCCATCTAC — lower, 1.38 RPM ratio (pull-down/input)
- GATGATTGTTCTCCCAGCTGATGAATTATTTTTATCGAGTAAACAAATTTTCCTAATCTTTCTGTTCAAGCGCCATCTAC — lower, 1.4 RPM ratio (pull-down/input)
- GATGATTGTTCTCCCAGCTGATGAATTTCTATTATCGAGTAAACAAATTTTCCTAATCTTTCTGTTCAAGCGCCATCTAC — lower, 1.48 RPM ratio (pull-down/input)
- GATGATTGTTCTCCCAGCTGATGAATTTTTAGTATCGAGTAAACAAATTTTCCTAATCTTTCTGTTCAAGCGCCATCTAC — lower, 1.02 RPM ratio (pull-down/input)
- GATGATTGTTCTCCCAGCTGATGAATTGTTAGTATCGAGTAAACAAATTTTCCTAATCTTTCTGTTCAAGCGCCATCTAC — lower, 1.76 RPM ratio (pull-down/input)
- GATGATTGTTCTCCCAGCTGATGAATTATTTCTATCGAGTAAACAAATTTTCCTAATCTTTCTGTTCAAGCGCCATCTAC — lower, 1.13 RPM ratio (pull-down/input)
- GATGATTGTTCTCCCAGCTGATGAATTCTTAGTATCGAGTAAACAAATTTTCCTAATCTTTCTGTTCAAGCGCCATCTAC — lower, 0.963 RPM ratio (pull-down/input)
- GATGATTGTTCTCCCAGCTGATGAATTTATTAAATCGAGTAAACAAATTTTCCTAATCTTTCTGTTCAAGCGCCATCTAC — lower, 1.39 RPM ratio (pull-down/input)
- GATGATTGTTCTCCCAGCTGATGAATTTGGCGTCTCGAGTAAACAAATTTTCCTAATCTTTCTGTTCAAGCGCCATCTAC — lower, 0.85 RPM ratio (pull-down/input)
- GATGATTGTTCTCCCAGCTGATGAATTAGTTCGTTCGAGTAAACAAATTTTCCTAATCTTTCTGTTCAAGCGCCATCTAC — lower, 0.937 RPM ratio (pull-down/input)
- GATGATTGTTCTCCCAGCTGATGAATTCCGTGTTTCGAGTAAACAAATTTTCCTAATCTTTCTGTTCAAGCGCCATCTAC — lower, 0.891 RPM ratio (pull-down/input)
- GATGATTGTTCTCCCAGCTGATGAATTATGATTCTCGAGTAAACAAATTTTCCTAATCTTTCTGTTCAAGCGCCATCTAC — lower, 0.982 RPM ratio (pull-down/input)
- GATGATTGTTCTCCCAGCTGATGAATTCCAAGCGTCGAGTAAACAAATTTTCCTAATCTTTCTGTTCAAGCGCCATCTAC — lower, 0.867 RPM ratio (pull-down/input)
- GATGATTGTTCTCCCAGCTGATGAATTGCACACATCGAGTAAACAAATTTTCCTAATCTTTCTGTTCAAGCGCCATCTAC — lower, 1.31 RPM ratio (pull-down/input)
- GATGATTGTTCTCCCAGCTGATGAATTTCTGCAGTCGAGTAAACAAATTTTCCTAATCTTTCTGTTCAAGCGCCATCTAC — lower, 0.883 RPM ratio (pull-down/input)
- GATGATTGTTCTCCCAGCTGATGAATTGAGTGATTCGAGTAAACAAATTTTCCTAATCTTTCTGTTCAAGCGCCATCTAC — lower, 0.981 RPM ratio (pull-down/input)
- GATGATTGTTCTCCCAGCTGATGAATTACCGGGCTCGAGTAAACAAATTTTCCTAATCTTTCTGTTCAAGCGCCATCTAC — lower, 0.841 RPM ratio (pull-down/input)
- GATGATTGTTCTCCCAGCTGATGAATTAGAAAGTTCGAGTAAACAAATTTTCCTAATCTTTCTGTTCAAGCGCCATCTAC — lower, 0.938 RPM ratio (pull-down/input)
- GATGATTGTTCTCCCAGCTGATGAATTATTGTAATCGAGTAAACAAATTTTCCTAATCTTTCTGTTCAAGCGCCATCTAC — lower, 1.91 RPM ratio (pull-down/input)
- GATGATTGTTCTCCCAGCTGATGAATTATTCTAATCGAGTAAACAAATTTTCCTAATCTTTCTGTTCAAGCGCCATCTAC — lower, 1.2 RPM ratio (pull-down/input)
- GATGATTGTTCTCCCAGCTGATGAATTCTTATTATCGAGTAAACAAATTTTCCTAATCTTTCTGTTCAAGCGCCATCTAC — lower, 1.6 RPM ratio (pull-down/input)
- GATGATTGTTCTCCCAGCTGATGAATTCTATTTATCGAGTAAACAAATTTTCCTAATCTTTCTGTTCAAGCGCCATCTAC — lower, 2.58 RPM ratio (pull-down/input)
- GATGATTGTTCTCCCAGCTGATGAATTGATGATATCGAGTAAACAAATTTTCCTAATCTTTCTGTTCAAGCGCCATCTAC — lower, 1.21 RPM ratio (pull-down/input)
- GATGATTGTTCTCCCAGCTGATGAATTATTCTTATCGAGTAAACAAATTTTCCTAATCTTTCTGTTCAAGCGCCATCTAC — lower, 1.08 RPM ratio (pull-down/input)
- GATGATTGTTCTCCCAGCTGATGAATTTATTCTATCGAGTAAACAAATTTTCCTAATCTTTCTGTTCAAGCGCCATCTAC — lower, 1.16 RPM ratio (pull-down/input)
- GATGATTGTTCTCCCAGCTGATGAATTATTTCAATCGAGTAAACAAATTTTCCTAATCTTTCTGTTCAAGCGCCATCTAC — lower, 1.11 RPM ratio (pull-down/input)
- GATGATTGTTCTCCCAGCTGATGAATTATTCCTATCGAGTAAACAAATTTTCCTAATCTTTCTGTTCAAGCGCCATCTAC — lower, 1.08 RPM ratio (pull-down/input)
- GATGATTGTTCTCCCAGCTGATGAATTTTTGATATCGAGTAAACAAATTTTCCTAATCTTTCTGTTCAAGCGCCATCTAC — lower, 1.17 RPM ratio (pull-down/input)
- GATGATTGTTCTCCCAGCTGATGAATTGTTGATATCGAGTAAACAAATTTTCCTAATCTTTCTGTTCAAGCGCCATCTAC — lower, 2.16 RPM ratio (pull-down/input)
- GATGATTGTTCTCCCAGCTGATGAATTGAGGCTGTCGAGTAAACAAATTTTCCTAATCTTTCTGTTCAAGCGCCATCTAC — lower, 0.891 RPM ratio (pull-down/input)
